Records with an inconclusive call do not appear. Activity calls are given as the source filed them. Rule for the calls, unless noted: active = hit-call score of the fitted dose curve at least 0.9, where 1 is the maximum; inconclusive = response in the unintended direction; inactive = score below 0.9.

Experiment [1] is described as follows: ATG_TAL_CIS: Attagene CIS-FACTORIAL HepG2 Assay for human TAL Basal Promoter (AID 2282966; active = hit-call score of the fitted dose curve at least 0.9, where 1 is the maximum; inactive = score below 0.9;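 note: background control endpoint measuring basal TAL promoter reporter mRNA not a specific factor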). As to conditions: HepG2 Attagene cis-factorial TAL promoter reporter; actives raise or lower the signal. The procedure, abridged: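 Endogenous transcription-factor activity is sensed in HepG2 cells through transfected cis-promoter reporter constructs. After 24 h dosing, reporter transcripts are quantified by RT-PCR and capillary electrophoresis. Gain or loss of signal is fitted relative to DMSO.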

Experiment [2] in a line: ATG_VDRE_CIS: Attagene CIS-FACTORIAL HepG2 Assay for human Vitamin D Receptor Element (VDRE) (AID 2282968; active = hit-call score of the fitted dose curve at least 0.9, where 1 is the maximum; inactive = score below 0.9). The following applies: HepG2 VDRE cis-reporter transcription, actives raise or lower the signal. The procedure, abridged:
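Compounds were applied for 24 h to HepG2 cells transfected with promoter-regulated reporter units. Total RNA was reverse-transcribed, and reporter amplicons were fluorescently labelled and sized by capillary electrophoresis.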

For experiment [3], the target named is Estrogen receptor (Homo sapiens) (UniProt P03372). Description: ATG_ERa_TRANS: Attagene TRANS-FACTORIAL HepG2 Assay for human Estrogen Receptor alpha (ERa) (AID 2282970). The following applies: HepG2 Attagene TRANS ERa GAL4 reporter, mRNA. The procedure, abridged: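 Transfected HepG2 cells carrying GAL4-UAS-driven reporter units were dosed for 24 hours. Total RNA was reverse-transcribed, reporter sequences PCR-amplified, FAM-labelled, HpaI-digested and resolved by capillary electrophoresis. Increases over DMSO control defined activity.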
Estrogen receptor (Homo sapiens), sequence (P03372 whole entry, looked up, the tested form may be a part): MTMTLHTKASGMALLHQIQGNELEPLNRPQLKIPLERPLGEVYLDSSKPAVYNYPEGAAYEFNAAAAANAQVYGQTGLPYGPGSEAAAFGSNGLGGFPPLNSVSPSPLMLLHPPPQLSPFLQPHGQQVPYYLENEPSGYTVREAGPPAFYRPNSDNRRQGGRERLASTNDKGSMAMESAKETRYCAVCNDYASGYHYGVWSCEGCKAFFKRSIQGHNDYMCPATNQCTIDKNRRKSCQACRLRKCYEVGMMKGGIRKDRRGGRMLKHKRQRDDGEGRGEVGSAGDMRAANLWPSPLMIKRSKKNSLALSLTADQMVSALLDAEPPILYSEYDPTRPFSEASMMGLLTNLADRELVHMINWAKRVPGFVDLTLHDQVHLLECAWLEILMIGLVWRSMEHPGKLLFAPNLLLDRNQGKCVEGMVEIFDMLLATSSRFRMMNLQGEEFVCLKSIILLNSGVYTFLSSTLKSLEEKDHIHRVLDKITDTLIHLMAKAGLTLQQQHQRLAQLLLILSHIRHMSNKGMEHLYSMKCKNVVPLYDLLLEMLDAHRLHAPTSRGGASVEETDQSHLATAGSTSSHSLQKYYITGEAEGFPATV

Experiment [4] addresses X-box-binding protein 1 (Homo sapiens) (UniProt P17861). Description: ATG_Xbp1_CIS: Attagene CIS-FACTORIAL HepG2 Assay for human X-box Binding Protein 1 (XBP1) (AID 2282972; active = hit-call score of the fitted dose curve at least 0.9, where 1 is the maximum; inactive = score below 0.9). As to conditions: HepG2 XBP1 cis-element reporter, Attagene multiplex; actives raise or lower the signal. The method in brief:
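Multiplexed cis-reporter readout in transfected HepG2 liver cells. Exposure lasted 24 hours. Activity in either direction was fitted against DMSO as negative control and baseline.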

Experiment [5] in a line: ATG_M_19_TRANS: Attagene TRANS-FACTORIAL HepG2 Assay for M19 Transcription Factor (Internal Marker) (AID 2282974). As to conditions: HepG2 Attagene TRANS-FACTORIAL M19 internal marker reporter. The method in brief:
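HepG2 transiently transfected with GAL4-UAS multiplex reporter constructs, exposed 24 h; reporter RNA quantified by RT-PCR, 6-FAM labeling, HpaI digestion and capillary electrophoresis; internal background marker fitted upward versus DMSO.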

The nature of experiment [6]: ATG_GAL4_TRANS: Attagene TRANS-FACTORIAL HepG2 Assay for GAL4 (Internal Marker) (AID 2282976). The following applies: HepG2 Attagene TRANS GAL4 internal marker reporter. The procedure, abridged:
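Fluorescence from capillary electrophoresis of labelled RT-PCR products quantifies reporter mRNA induction after 24 h dosing of HepG2 cells carrying transfected GAL4-UAS reporter transcription units. Vehicle DMSO serves as baseline.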

Experiment [7] has as its target Estrogen-related receptor gamma (Homo sapiens) (UniProt P62508). Description: ATG_ERRg_TRANS: Attagene TRANS-FACTORIAL HepG2 Assay for human Estrogen-Related Receptor gamma (ERRg) (AID 2282977).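 Note: hits increase reporter signal over DMSO so potencies reflect activators.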 As to conditions: HepG2 Attagene TRANS reporter, ERRg transactivation. The method in brief:
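Induction of reporter transcripts through a chimeric NR-Gal4 protein is quantified in transfected human HepG2 liver cells after 24 h chemical exposure, using RT-PCR with capillary electrophoresis detection and DMSO as baseline.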

Experiment [8] addresses Glucocorticoid receptor (Homo sapiens) (UniProt P04150). Description: ATG_GR_TRANS: Attagene TRANS-FACTORIAL HepG2 Assay for human Glucocorticoid Receptor (GR) (AID 2282978).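 Note: activators score as hits since higher reporter transcript over DMSO is fitted.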 The following applies: HepG2 Attagene TRANS GR reporter, mRNA transcription. The method in brief: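 HepG2 cells transiently transfected with GAL4-UAS reporter units and exogenous GR-Gal4 chimera, dosed 24 h. Reporter mRNA by RT-PCR, FAM labeling, HpaI digest and capillary electrophoresis; gain-of-signal fit versus DMSO.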

Experiment [9] has as its target Bile acid receptor (Homo sapiens) (UniProt Q96RI1). Description: ATG_FXR_TRANS: Attagene TRANS-FACTORIAL HepG2 Assay for Farnesoid X Receptor (FXR) (AID 2282979).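 Note: hits raise reporter mRNA above DMSO so AC50 marks FXR activation.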 As to conditions: HepG2 Attagene TRANS FXR-GAL4 reporter transcription. The procedure, abridged:
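Chimeric FXR-GAL4 activity in transiently transfected human HepG2 liver cells is scored as induction of reporter mRNA after 24 h of dosing. Detection uses RT-PCR with fluorescent labelling and capillary electrophoresis, with DMSO serving as baseline.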

For experiment [10], the target named is Oxysterols receptor LXR-alpha (Homo sapiens) (UniProt Q13133). Description: ATG_LXRa_TRANS: Attagene TRANS-FACTORIAL HepG2 Assay for human Liver X Receptor alpha (LXRa) (AID 2282980). As to conditions: HepG2 Attagene TRANS reporter, LXRa transactivation. The method in brief: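 Transient HepG2 transfectants, 24 h dosing, RT-PCR/CE mRNA reporter quantitation; gain-of-signal vs DMSO.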

Experiment [11] concerns the target Oxysterols receptor LXR-beta (Homo sapiens) (UniProt P55055). Description: ATG_LXRb_TRANS: Attagene TRANS-FACTORIAL HepG2 Assay for human Liver X Receptor beta (LXRb) (AID 2282981). As to conditions: HepG2 Attagene TRANS GAL4-LXRb reporter, mRNA. The procedure, abridged:
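Multiplexed reporter assay, HepG2, 24 h dosing. Fluorescence of labelled RT-PCR products after capillary electrophoresis gives transcript level; positive fitting direction relative to DMSO.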

The target in experiment [12] is Hepatocyte nuclear factor 4-alpha (Homo sapiens) (UniProt P41235). Nature of the experiment: ATG_HNF4a_TRANS: Attagene TRANS-FACTORIAL HepG2 Assay for human Hepatocyte Nuclear Factor 4 alpha (HNF4a) (AID 2282982). As to conditions: HepG2 HNF4a transactivation reporter, mRNA readout. The method in brief: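 Endpoint reflects transcriptional activation of a GAL4-UAS reporter by an HNF4a-GAL4 chimera in transfected HepG2 cells, 24 h post-dosing. Fluorescence from RT-PCR products separated by capillary electrophoresis; DMSO baseline.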
Hepatocyte nuclear factor 4-alpha (Homo sapiens), sequence (P41235 whole entry, looked up, the tested form may be a part): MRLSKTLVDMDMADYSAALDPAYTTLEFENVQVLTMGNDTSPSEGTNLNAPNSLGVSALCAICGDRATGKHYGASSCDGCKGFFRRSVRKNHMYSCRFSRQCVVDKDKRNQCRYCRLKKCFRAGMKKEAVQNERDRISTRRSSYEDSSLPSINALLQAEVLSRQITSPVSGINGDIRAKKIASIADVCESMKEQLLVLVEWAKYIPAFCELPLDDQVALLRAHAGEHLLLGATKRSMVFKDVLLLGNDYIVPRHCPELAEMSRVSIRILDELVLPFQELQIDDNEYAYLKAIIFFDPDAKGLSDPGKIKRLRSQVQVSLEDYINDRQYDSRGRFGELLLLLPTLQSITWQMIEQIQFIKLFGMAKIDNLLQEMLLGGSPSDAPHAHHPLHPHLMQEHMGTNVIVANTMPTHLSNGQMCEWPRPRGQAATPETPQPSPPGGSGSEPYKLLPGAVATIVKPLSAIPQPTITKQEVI

Experiment [13] can be described thus: ATG_M_32_TRANS: Attagene TRANS-FACTORIAL HepG2 Assay for M32 Transcription Factor (Internal Marker) (AID 2282984).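 Note: transcript level of a background control reporter unit measured by RT-PCR and capillary electrophoresis.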 As to conditions: HepG2 Attagene TRANS M32 internal marker reporter. The procedure, abridged: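 Internal-marker readout from a multiplexed transcription reporter panel. HepG2 cells were transfected with GAL4-UAS reporter units, treated 24 hours, and reporter transcript levels determined by fluorescence after RT-PCR and capillary separation.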

Experiment [14] deals with Transcriptional activator Myb (Homo sapiens) (UniProt P10242). Description: ATG_Myb_CIS: Attagene CIS-FACTORIAL HepG2 Assay for human Myeloblastosis (Myb) Proto-Oncogene Transcription Factor (AID 2282986; active = hit-call score of the fitted dose curve at least 0.9, where 1 is the maximum; inactive = score below 0.9). As to conditions: HepG2 Attagene CIS-FACTORIAL Myb reporter transcription; actives raise or lower the signal. The method in brief:
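Transiently transfected HepG2 cells carrying a multiplexed cis-promoter reporter set report endogenous Myb activity after 24 h compound exposure. Reporter mRNA is read by RT-PCR with capillary electrophoresis of fluorescent products, fitted bidirectionally against DMSO.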

Experiment [15] has as its target Nuclear respiratory factor 1 (Homo sapiens) (UniProt Q16656). Nature of the experiment: ATG_NRF1_CIS: Attagene CIS-FACTORIAL HepG2 Assay for human Nuclear Respiratory Factor 1 (NRF1) Orphan Gene (AID 2282987; active = hit-call score of the fitted dose curve at least 0.9, where 1 is the maximum; inactive = score below 0.9). As to conditions: HepG2 NRF1 cis-element reporter, Attagene multiplex; actives raise or lower the signal. The method in brief: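 HepG2 cells transiently transfected with multiple cis-regulated reporter units, exposed 24 h. Reporter mRNAs measured by RT-PCR, fluorescent labelling, HpaI digestion and capillary electrophoresis; bidirectional fitting against DMSO.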

Experiment [16] can be described thus: ATG_M_06_TRANS: Attagene TRANS-FACTORIAL HepG2 Assay for M06 Transcription Factor (Internal Marker) (AID 2282983). As to conditions: HepG2 Attagene TRANS M06 internal marker reporter. The method in brief:
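Human liver HepG2 cells bearing transiently transfected chimeric NR-GAL4 reporter units were treated with chemicals for 24 h. Total RNA was reverse-transcribed, reporter sequences amplified and labelled, then quantified by capillary electrophoresis. Activity was fitted upward relative to DMSO.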

Experiment [17] addresses Nuclear receptor subfamily 4 group A member 2 (Homo sapiens) (UniProt P43354). Nature of the experiment: ATG_NURR1_TRANS: Attagene TRANS-FACTORIAL HepG2 Assay for human Nuclear Receptor Related Protein 1 (NURR1) (AID 2282985). The following applies: HepG2 Attagene TRANS reporter, mRNA readout. The method in brief:
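Endpoint: reporter mRNA increase relative to DMSO. HepG2 cells transfected with reporter units, treated 24 h; RNA processed by RT-PCR, labelling, HpaI digestion and capillary electrophoresis.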

In experiment [18] the target is Nuclear receptor subfamily 1 group I member 3 (Homo sapiens) (UniProt Q14994). Nature of the experiment: ATG_CAR_TRANS: Attagene TRANS-FACTORIAL HepG2 Assay for human Constitutive Androstane Receptor (CAR) (AID 2282969).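 Note: activators raise reporter mRNA above DMSO so AC50 marks induction.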 The following applies: HepG2 Attagene TRANS-FACTORIAL CAR reporter. The method in brief: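 Transiently transfected HepG2, multiplex TRANS reporters (CAR-Gal4 chimera driving GAL4-UAS reporter). 24 h dosing. Readout: reporter transcript by RT-PCR + capillary electrophoresis, fluorescence intensity; positive direction vs DMSO.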

The target of experiment [19] is Steroid hormone receptor ERR1 (Homo sapiens) (UniProt P11474). Description: ATG_ERRa_TRANS: Attagene TRANS-FACTORIAL HepG2 Assay for human Estrogen-Related Receptor alpha (ERRa) (AID 2282971). As to conditions: HepG2 Attagene TRANS reporter, ERRa transactivation. The method in brief: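 HepG2 cells were transiently transfected with multiple GAL4-UAS reporter units, then dosed with compound for 24 h. Total RNA was reverse-transcribed, reporter cDNA PCR-amplified and fluorescently labelled, and fragments resolved by capillary electrophoresis; induction was compared with DMSO.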

Estrogen-related receptor gamma (Homo sapiens), sequence (P62508 whole entry, looked up, the tested form may be a part): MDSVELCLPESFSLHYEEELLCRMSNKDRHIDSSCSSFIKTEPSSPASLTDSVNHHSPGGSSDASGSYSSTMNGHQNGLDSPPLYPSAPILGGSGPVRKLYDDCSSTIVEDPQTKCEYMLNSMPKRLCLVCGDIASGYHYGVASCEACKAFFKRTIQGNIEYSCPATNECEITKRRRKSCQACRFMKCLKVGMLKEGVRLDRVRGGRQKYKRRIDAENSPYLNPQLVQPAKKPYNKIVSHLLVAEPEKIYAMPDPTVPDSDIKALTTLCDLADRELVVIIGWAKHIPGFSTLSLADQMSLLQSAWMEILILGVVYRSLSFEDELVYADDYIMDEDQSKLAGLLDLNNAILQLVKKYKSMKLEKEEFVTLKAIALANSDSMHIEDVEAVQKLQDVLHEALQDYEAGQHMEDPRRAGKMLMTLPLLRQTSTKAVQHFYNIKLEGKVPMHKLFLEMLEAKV
Transcriptional activator Myb (Homo sapiens), sequence (P10242 whole entry, looked up): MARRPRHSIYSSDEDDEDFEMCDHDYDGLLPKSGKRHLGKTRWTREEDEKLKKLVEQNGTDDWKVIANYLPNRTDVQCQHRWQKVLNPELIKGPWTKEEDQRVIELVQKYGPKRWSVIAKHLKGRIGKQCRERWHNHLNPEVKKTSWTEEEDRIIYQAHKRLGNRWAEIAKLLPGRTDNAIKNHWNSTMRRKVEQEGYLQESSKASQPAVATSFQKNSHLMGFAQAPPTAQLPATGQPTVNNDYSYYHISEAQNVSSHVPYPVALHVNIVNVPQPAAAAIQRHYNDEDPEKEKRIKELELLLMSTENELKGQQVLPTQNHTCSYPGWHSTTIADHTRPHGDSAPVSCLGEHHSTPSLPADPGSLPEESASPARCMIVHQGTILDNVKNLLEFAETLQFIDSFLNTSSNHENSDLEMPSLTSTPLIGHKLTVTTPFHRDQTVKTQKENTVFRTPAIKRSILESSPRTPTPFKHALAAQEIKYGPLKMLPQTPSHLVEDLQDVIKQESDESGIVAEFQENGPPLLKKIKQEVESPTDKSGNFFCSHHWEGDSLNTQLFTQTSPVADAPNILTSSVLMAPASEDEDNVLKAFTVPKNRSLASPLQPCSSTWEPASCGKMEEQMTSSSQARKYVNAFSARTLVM
Oxysterols receptor LXR-beta (Homo sapiens), sequence (P55055 whole entry, looked up, the tested form may be a part): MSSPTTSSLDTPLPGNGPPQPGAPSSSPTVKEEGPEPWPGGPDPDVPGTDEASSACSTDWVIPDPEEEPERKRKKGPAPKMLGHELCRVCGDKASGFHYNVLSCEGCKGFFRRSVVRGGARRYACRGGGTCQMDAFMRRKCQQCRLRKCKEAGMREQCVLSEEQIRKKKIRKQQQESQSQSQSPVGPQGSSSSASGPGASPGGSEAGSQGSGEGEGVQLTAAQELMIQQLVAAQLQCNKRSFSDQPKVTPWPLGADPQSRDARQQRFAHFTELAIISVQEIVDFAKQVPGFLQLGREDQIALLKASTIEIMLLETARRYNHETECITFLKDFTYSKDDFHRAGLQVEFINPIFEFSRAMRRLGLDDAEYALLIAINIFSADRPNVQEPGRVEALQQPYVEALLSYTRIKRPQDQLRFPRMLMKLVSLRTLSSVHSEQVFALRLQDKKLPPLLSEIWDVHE
Bile acid receptor (Homo sapiens), sequence (Q96RI1 whole entry, looked up, the tested form may be a part): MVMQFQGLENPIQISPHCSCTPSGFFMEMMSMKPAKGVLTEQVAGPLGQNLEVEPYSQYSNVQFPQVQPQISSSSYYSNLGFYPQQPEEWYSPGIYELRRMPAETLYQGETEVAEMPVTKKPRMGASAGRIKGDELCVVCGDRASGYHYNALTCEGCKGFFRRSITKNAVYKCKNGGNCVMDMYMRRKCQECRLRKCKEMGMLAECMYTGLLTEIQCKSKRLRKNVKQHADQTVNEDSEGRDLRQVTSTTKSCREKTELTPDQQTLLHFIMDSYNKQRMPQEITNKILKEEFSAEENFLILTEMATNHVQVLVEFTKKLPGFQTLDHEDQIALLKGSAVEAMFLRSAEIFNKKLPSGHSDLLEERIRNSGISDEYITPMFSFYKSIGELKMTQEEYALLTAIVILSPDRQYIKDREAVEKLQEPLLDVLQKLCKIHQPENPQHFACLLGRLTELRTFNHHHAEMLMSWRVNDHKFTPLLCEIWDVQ
Glucocorticoid receptor (Homo sapiens), sequence (P04150 whole entry, looked up, the tested form may be a part): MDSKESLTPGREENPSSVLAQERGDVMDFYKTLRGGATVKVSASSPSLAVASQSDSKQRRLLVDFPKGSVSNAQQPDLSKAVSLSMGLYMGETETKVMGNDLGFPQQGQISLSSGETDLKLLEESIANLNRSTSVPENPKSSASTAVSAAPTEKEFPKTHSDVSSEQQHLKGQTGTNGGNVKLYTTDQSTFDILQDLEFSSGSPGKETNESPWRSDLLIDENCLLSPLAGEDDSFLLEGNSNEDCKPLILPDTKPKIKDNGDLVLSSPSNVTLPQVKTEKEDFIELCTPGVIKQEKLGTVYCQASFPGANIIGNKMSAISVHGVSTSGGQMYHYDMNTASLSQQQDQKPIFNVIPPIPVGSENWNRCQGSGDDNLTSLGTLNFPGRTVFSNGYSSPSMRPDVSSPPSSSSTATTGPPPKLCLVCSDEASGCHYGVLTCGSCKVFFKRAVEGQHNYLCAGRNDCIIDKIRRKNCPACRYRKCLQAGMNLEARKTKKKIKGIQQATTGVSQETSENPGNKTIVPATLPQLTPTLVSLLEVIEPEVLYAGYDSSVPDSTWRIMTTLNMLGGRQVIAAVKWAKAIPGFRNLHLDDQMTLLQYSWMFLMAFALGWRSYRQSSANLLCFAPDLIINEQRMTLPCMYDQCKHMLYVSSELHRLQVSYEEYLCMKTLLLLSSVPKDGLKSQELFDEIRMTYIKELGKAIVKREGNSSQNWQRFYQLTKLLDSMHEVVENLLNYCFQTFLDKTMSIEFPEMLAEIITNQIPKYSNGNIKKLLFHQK
Nuclear respiratory factor 1 (Homo sapiens), sequence (Q16656 whole entry, looked up): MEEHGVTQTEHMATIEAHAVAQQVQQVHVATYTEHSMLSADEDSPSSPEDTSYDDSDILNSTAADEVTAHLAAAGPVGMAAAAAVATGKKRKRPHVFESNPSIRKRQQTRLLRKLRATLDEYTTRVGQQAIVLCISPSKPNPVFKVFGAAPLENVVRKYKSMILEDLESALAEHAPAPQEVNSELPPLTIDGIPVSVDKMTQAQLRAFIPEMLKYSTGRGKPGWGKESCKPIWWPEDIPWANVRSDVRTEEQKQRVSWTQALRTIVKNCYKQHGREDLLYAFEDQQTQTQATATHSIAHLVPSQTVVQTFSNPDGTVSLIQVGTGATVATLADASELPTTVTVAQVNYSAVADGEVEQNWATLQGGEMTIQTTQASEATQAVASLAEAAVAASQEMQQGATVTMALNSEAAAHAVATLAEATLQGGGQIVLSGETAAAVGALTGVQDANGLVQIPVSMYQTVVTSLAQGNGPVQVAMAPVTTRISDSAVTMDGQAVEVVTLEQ
Nuclear receptor subfamily 4 group A member 2 (Homo sapiens), sequence (P43354 whole entry, looked up): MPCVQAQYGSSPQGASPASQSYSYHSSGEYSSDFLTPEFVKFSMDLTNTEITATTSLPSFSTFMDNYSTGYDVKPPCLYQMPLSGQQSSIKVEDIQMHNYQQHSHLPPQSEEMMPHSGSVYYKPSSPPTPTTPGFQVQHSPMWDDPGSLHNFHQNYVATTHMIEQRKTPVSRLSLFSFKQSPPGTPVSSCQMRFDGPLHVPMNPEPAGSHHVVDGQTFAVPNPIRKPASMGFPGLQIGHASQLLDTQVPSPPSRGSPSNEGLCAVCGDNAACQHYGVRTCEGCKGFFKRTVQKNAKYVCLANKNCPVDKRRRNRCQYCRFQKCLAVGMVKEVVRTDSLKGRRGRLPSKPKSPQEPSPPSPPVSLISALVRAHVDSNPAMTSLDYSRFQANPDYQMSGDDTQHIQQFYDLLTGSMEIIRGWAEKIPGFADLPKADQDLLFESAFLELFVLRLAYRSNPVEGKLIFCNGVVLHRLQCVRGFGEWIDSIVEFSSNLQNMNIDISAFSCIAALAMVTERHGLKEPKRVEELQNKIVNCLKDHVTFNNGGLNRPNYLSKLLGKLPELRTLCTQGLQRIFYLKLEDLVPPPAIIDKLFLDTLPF

Take `C#CC1(O)CC[C@H]2[C@@H]3CCC4=CCCC[C@@H]4[C@H]3CC[C@@]21C` (stereo not given in full): the concentration at half-maximal activity (AC50) in [1] is 16.8 µM (active); in [3], 0.00914 µM (active); in [10] it was 1.46 µM (active); in experiment [11], 1.81 µM (active). Also, the outcome in experiment [2], in [4], in experiment [5], in experiment [6], in experiment [7] and in experiment [8] was inactive. Further, the result in experiment [9], in experiment [12], in [13], in [14] and in experiment [15] was inactive.
Regarding `CC=CCO`, the outcome in [1], in experiment [2], in experiment [4], in experiment [8], in experiment [9] and in experiment [12] was inactive. Moreover, the compound was called inactive in [16], in experiment [13], in [17], in experiment [14] and in experiment [15].
Regarding `O=CN1CCCCC1`, the result in experiment [1], in experiment [2], in [18], in experiment [3], in experiment [4] and in experiment [5] was inactive. Further, the result in [6], in [11], in experiment [13], in [17], in experiment [14] and in [15] was inactive.
As to `Cc1ccc(N)c([N+](=O)[O-])c1`, the compound was classed as inactive in [1], in experiment [2], in experiment [4], in [5], in experiment [8] and in [12]. Also, the compound was classed as inactive in experiment [14] and in [15].
In the case of `Nc1cccc(C(F)(F)F)c1`, the result in [1], in experiment [3], in experiment [19], in [7], in experiment [9] and in experiment [10] was inactive. The compound was called inactive in experiment [11], in experiment [16], in [13], in experiment [17] and in experiment [15].
Consider `O=C(Nc1cccc(C(F)(F)F)c1)c1cc(Br)cc(Br)c1O`, for which the AC50 was 145 µM (active) in [1], 2.18 µM (active) in [2], 26.4 µM (active) in [4] and 172 µM (active) in experiment [15]. The result in experiment [6], in experiment [8], in [9], in experiment [12], in experiment [16] and in experiment [13] was inactive. Besides, the compound was classed as inactive in [17] and in experiment [14].
As to `Clc1nc2ccccc2s1`, the call in [1], in experiment [2], in experiment [4], in [6], in [12] and in experiment [16] was inactive. In addition, the compound was classed as inactive in [13], in experiment [17] and in experiment [15].
Turning to `C1=Cc2ccccc2C1`, the call in experiment [1], in experiment [2], in [18], in experiment [4], in [6] and in experiment [7] was inactive. Also, the outcome in [10], in experiment [11], in [12], in experiment [16], in experiment [14] and in experiment [15] was inactive. Besides, the concentration at half-maximal activity (AC50) in experiment [3] was 65.8 µM (active).
With `CC(C)c1ccc2c(C(C)C)cc(C(C)C)c(S(=O)(=O)O)c2c1`, the result in [1], in experiment [4], in experiment [6], in [9], in experiment [13] and in [14] was inactive. In experiment [15], the call was inactive. In addition, the AC50 in experiment [2] was 8.94 µM (active); in experiment [3], 45.4 µM (active).

Values taken from PubChem BioAssay (EPA / NIEHS).
